The record followed here is PubChem BioAssay (NCI).

The nature of assay [1]: NCI Yeast Anticancer Drug Screen. Data for the rad50 strain (AID 155).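 Further: 0% = growth of vehicle-only cultures of the same strain.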 The settings on record: S. cerevisiae rad50 strain growth inhibition, active compounds read high; at 50.0 µM unless noted. An outline of the steps: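 Inhibition values express reduced yeast growth in compound-treated cultures relative to vehicle-treated controls.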
Assay [2] can be described thus: NCI Yeast Anticancer Drug Screen. Data for the mec2-1 strain (AID 157). The note with it: S. cerevisiae mec2-1 strain, active compounds read high; at 50.0 µM unless noted. Summed up:
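Mutant yeast (mec2-1) grown with compound; growth inhibition relative to vehicle control reported.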

The nature of assay [3]: NCI Yeast Anticancer Drug Screen. Data for the sgs1 mgt1 strain (AID 161).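 Further: 0% = growth of cultures given vehicle only.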 The settings on record: S. cerevisiae sgs1 mgt1 strain, active compounds read high; at 50.0 µM unless noted. An outline of the steps: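 Yeast cells carrying a defined DNA-repair defect were exposed to test compounds. Growth inhibition was measured relative to vehicle-treated controls.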
Assay [4] can be described thus: NCI Yeast Anticancer Drug Screen. Data for the cln2 rad14 strain (AID 165).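 Further: 0% = growth equal to vehicle treated cultures.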 The settings on record: S. cerevisiae cln2 rad14 strain, active compounds read high; at 50.0 µM unless noted. An outline of the steps: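 Readout is yeast growth inhibition versus vehicle-treated controls, using a strain with cln2 and rad14 alterations exposed to compound.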
Assay [5] in a line: NCI Yeast Anticancer Drug Screen. Data for the bub3 strain (AID 167). The note with it: S. cerevisiae bub3 mutant strain, active compounds read high; at 50.0 µM unless noted. Summed up:
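Steps: expose the mutant yeast strain to compound; grow alongside vehicle-treated cultures; measure growth; express inhibition against the vehicle cultures.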

Assay [6] in a line: NCI Yeast Anticancer Drug Screen. Data for the mlh1 rad18 strain (AID 175). The settings on record: S. cerevisiae mlh1 rad18 strain growth inhibition, active compounds read high; at 50.0 µM unless noted. Summed up:
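Genetically defined yeast (DNA repair-deficient) exposed to compounds; growth inhibition determined relative to vehicle.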

Molecules are shown by their SMILES. “And” between values parts separate entries of the source, which are not always exact repeats. Identical values can stand only once. The panel holds about 79,000 compounds, 15% with a hit somewhere; the sample as a whole holds those more often. Unmarked numbers belong to inactive results. The source made the active and inactive calls. No stated cut-off is given here; in the data, active means growth inhibition above about 70%; inactive means the rest.

For `O=C1CC(c2ccccc2)n2c(nc3ccccc32)N1` (centres undefined), the growth inhibition in assay [1] was 5%; in assay [2], 1.85%; in assay [3], -18.1%; in assay [4], -14.1%; in assay [5], -15.4%; in assay [6], -64.2%.

Turning to `CCC(C)C(O)C(C(=O)O)C1CCCCC1` (centres undefined), the growth inhibition is 31.6% in assay [1]; 23.2% in assay [2]; 15.4% in assay [3]; 39.5% in assay [4]; 23.9% in assay [5]; 26% in assay [6].

Turning to `Cc1nc(SCC(=O)Nc2ccccc2)c2sc(=S)n(-c3ccccc3)c2n1`, the growth inhibition is -45.9% in assay [1]; -10.2% in assay [2]; -0.05% in assay [3]; -5.35% in assay [4]; -19.9% in assay [5]; -18.4% in assay [6].

For the compound `CC1(C)CC2(Nc3ccccc3N2)C2=C(O1)C(=O)OC2`, the growth inhibition in assay [1] was 9.45%; in assay [2], -8.25%; in assay [3] it was -18.7%; in assay [4], -1.3%; in assay [5] it was -6.15%; in assay [6], -10.6%.

On to `COCCCCCCCCCCCC(=O)O`, for which the growth inhibition in assay [1] was -23.4%; in assay [2], 1.3%; in assay [3] it was -46.2%; in assay [4], -0.15%; in assay [5] it was -21.2%; in assay [6], -63.7%.

Consider `O=Nc1c(S(=O)(=O)O)cc2cc(S(=O)(=O)O)ccc2c1O`, for which the growth inhibition in assay [1] is 41.9%; in assay [2] it was 0.55%; in assay [3] it was 45.2%; in assay [4] it was 22.4%; in assay [5], 23.1%; in assay [6], 30.4%.

Take `O=C(O)c1ccc(NCC(O)COc2ccc([N+](=O)[O-])cc2)cc1` (centres undefined): the growth inhibition was -6.7% in assay [1]; 4.85% in assay [2]; -2.8% in assay [3]; 5.4% in assay [4]; -3.55% in assay [5]; 0.25% in assay [6].

Take `COC(=O)CCCCC(=O)OC`: the growth inhibition in assay [1] was 35.9%; in assay [2], -0.3%; in assay [3], 15.1%; in assay [4] it was -1.9%; in assay [5], -9%; in assay [6] it was 13.4%.

Regarding `COc1c2c(cc3c1C(CCCc1ccccc1)N(C)CC3)OCO2` (centres undefined), the growth inhibition in assay [1] is 22.4%; in assay [2], 7.6%; in assay [3], 30.7%; in assay [4] it was 11.5%; in assay [5], 9.75%; in assay [6] it was 28.6%.

On to `COC(=O)CC(C)N(c1ccc(Cl)c(Cl)c1)S(=O)(=O)c1ccc(C)cc1` (centres undefined), for which the growth inhibition in assay [1] is 37.9%; in assay [2] it was -0.15%; in assay [3], 4.1%; in assay [4], -19.1%; in assay [5] it was -6.05%; in assay [6], 11.1%.

Turning to `CC[N+]1(CC)CC[N+]2(CC1)CC[N+]1(CC[N+](CC)(CC)CC1)CC2`, the growth inhibition was -16.9% in assay [1]; -3.4% in assay [2]; 12.1% in assay [3]; -26.6% in assay [4]; 1.7% in assay [5]; 2.7% in assay [6].

With `Cc1ccc(C)c(Nc2c(C)ccc(C)c2C(=O)O)c1`, the growth inhibition in assay [1] was -5.3%; in assay [2], -1.05%; in assay [3] it was 12.4%; in assay [4] it was 14%; in assay [5], -10.1%; in assay [6] it was -12.6%.

With `O=C1CCCCC(=O)Nc2ccccc2N1`, the growth inhibition in assay [1] was -22.2%; in assay [2], -15.8%; in assay [3], -6.85%; in assay [4], 0.9%; in assay [5] it was -4.9%; in assay [6] it was -20.8%.

As to `O=C(O)CC(C(=O)O)C(Cc1ccccc1)c1ccccc1` (centres undefined), the growth inhibition was -10.2% and 22.4% in assay [1]; -4.25% and 10.9% in assay [2]; 0.35% and 10.1% in assay [3]; -0.05% and 5.95% in assay [4]; -1.6% and 10.1% in assay [5]; -3.15% and -6.55% in assay [6].

For `CSc1nc2c([nH]1)c(=O)n(C)c(=S)n2C`, the growth inhibition in assay [1] is 4.95%; in assay [2] it was 6.05%; in assay [3] it was -0.85%; in assay [4], 12.1%; in assay [5], 0.4%; in assay [6], -4.25%.

Regarding `COC1OC(COC(c2ccccc2)(c2ccccc2)c2ccccc2)C(O)C(O)C1O` (centres undefined), the growth inhibition in assay [1] was 40.7%; in assay [2], 47%; in assay [3], 42.6%; in assay [4], 84.5% (active); in assay [5], 38%; in assay [6] it was 41.1%.

With `CC(=O)OCC1OC(n2c(=O)[nH]c(=O)c3n[nH]nc32)C(OC(C)=O)C(OC(C)=O)C1OC(C)=O` (centres undefined), the growth inhibition in assay [1] was -4.2%; in assay [2], 7.15%; in assay [3], 3.4%; in assay [4], 24.9%; in assay [5], -1.05%; in assay [6], -4.35%.

On to `CCN(CC)c1ccc2cc(-c3csc(-c4ccc(N(C)C)cc4)n3)c(=O)oc2c1`, for which the growth inhibition in assay [1] was 26.5%; in assay [2] it was 12.7%; in assay [3], -5.25%; in assay [4], 16.9%; in assay [5] it was -13.1%; in assay [6], -20.3%.

For `CCCCC(NC(=O)c1ccc2ccccc2n1)C(=O)O` (centres undefined), the growth inhibition in assay [1] was -0.35%; in assay [2], 9%; in assay [3], 1.5%; in assay [4], 7.35%; in assay [5] it was -8.7%; in assay [6], 20.2%.
